# Assay results from paper PMC12701074.
# Columns and labels:
# Histone H4 = Histone H4 (UniProt P62805); test: cross-linking mass spectrometry
# Histone H1.4 = Histone H1.4 (UniProt P10412); test: cross-link between two proteins; cross-linking mass spectrometry
# Protein RCC2 = Protein RCC2 (UniProt Q9P258); test: as above
# [1] = molecular target: Beta-actin-like protein 2 (UniProt Q562R1); test: as above
# [2] = molecular target: Elongation factor 1-alpha 1 (UniProt P68104); test: as above
# Histone H2B type 1-B = Histone H2B type 1-B (UniProt P33778); test: as above
# Histone H2B type 1-L = Histone H2B type 1-L (UniProt Q99880); test: as above
# [3] = molecular target: Large ribosomal subunit protein eL8 (UniProt P62424); test: as above
# Nucleolin = Nucleolin (UniProt P19338); test: as above
# Nucleolin, sequence (P19338 whole entry): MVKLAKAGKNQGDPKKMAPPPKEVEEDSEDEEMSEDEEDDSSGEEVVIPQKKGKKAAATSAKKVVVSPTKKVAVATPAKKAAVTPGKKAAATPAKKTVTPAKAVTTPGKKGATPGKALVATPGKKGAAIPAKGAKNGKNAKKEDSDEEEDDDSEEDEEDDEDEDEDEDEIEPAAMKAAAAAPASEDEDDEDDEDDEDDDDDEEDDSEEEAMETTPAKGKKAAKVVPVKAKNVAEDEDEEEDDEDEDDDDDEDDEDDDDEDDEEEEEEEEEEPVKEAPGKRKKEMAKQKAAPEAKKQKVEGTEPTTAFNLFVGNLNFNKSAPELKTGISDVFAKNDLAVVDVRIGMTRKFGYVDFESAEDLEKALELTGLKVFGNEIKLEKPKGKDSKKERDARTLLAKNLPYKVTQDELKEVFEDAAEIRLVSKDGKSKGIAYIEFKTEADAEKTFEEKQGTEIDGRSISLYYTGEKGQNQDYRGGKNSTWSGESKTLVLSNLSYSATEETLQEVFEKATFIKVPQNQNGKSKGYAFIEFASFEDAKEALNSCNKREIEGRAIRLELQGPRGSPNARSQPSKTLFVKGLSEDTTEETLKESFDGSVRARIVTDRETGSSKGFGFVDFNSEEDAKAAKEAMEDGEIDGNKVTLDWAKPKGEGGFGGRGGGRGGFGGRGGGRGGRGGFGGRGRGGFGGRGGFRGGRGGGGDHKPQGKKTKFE
# Tubulin beta-2B chain = Tubulin beta-2B chain (UniProt Q9BVA1); test: as above
# Tubulin beta-2B chain, sequence (Q9BVA1 whole entry): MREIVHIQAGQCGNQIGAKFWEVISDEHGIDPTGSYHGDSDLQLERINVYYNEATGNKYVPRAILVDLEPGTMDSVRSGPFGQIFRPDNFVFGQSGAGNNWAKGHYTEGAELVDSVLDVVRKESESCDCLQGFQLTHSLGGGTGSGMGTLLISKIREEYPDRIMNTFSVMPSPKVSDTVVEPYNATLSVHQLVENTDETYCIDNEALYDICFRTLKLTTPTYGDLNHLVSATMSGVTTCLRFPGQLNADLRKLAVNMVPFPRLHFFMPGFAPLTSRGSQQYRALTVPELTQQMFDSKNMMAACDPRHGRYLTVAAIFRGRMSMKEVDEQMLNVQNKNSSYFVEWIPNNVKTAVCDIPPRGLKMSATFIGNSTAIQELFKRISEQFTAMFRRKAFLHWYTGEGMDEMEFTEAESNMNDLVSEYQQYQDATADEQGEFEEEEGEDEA
# Tubulin beta-3 chain = Tubulin beta-3 chain (UniProt Q13509); test: as above
# Tubulin beta-3 chain, sequence (Q13509 whole entry): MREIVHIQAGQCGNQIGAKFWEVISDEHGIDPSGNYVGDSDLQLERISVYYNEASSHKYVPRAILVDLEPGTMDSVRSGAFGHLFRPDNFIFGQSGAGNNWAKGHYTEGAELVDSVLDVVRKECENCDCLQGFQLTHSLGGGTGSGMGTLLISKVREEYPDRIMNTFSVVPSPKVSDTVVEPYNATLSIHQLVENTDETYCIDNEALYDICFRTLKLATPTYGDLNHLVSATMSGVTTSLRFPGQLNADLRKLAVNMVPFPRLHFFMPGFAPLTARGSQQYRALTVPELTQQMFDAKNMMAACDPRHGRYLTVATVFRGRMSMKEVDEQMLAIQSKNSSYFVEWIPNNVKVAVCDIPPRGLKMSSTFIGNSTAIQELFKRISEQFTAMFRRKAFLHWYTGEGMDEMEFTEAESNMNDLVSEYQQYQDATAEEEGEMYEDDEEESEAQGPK
# Tubulin beta-4B chain = Tubulin beta-4B chain (UniProt P68371); test: as above
# Tubulin beta-4B chain, sequence (P68371 whole entry): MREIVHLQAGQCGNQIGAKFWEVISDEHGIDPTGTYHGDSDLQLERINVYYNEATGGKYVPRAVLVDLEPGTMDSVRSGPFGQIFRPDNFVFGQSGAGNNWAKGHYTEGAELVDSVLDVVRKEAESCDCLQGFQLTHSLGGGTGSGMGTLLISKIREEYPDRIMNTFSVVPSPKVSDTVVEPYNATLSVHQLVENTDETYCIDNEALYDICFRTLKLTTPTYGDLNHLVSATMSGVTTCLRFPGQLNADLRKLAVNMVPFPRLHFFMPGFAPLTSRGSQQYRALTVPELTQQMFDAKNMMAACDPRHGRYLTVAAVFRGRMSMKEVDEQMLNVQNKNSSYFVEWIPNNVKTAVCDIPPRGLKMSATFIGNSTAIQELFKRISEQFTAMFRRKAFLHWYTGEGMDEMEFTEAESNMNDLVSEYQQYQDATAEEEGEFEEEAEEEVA
# Elongation factor 1-alpha 1, sequence (P68104 whole entry): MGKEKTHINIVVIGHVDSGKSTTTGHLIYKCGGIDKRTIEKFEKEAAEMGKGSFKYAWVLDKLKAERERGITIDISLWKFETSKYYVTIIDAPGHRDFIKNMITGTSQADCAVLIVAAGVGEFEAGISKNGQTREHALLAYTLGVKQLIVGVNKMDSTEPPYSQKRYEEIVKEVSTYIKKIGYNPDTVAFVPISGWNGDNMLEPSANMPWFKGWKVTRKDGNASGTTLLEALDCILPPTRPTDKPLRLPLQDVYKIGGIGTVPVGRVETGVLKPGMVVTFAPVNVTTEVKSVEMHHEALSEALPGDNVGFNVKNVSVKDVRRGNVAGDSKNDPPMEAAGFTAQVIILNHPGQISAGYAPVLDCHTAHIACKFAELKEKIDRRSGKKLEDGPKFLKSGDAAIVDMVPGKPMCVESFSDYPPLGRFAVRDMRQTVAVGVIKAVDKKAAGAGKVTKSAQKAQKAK
# Protein RCC2, sequence (Q9P258 whole entry): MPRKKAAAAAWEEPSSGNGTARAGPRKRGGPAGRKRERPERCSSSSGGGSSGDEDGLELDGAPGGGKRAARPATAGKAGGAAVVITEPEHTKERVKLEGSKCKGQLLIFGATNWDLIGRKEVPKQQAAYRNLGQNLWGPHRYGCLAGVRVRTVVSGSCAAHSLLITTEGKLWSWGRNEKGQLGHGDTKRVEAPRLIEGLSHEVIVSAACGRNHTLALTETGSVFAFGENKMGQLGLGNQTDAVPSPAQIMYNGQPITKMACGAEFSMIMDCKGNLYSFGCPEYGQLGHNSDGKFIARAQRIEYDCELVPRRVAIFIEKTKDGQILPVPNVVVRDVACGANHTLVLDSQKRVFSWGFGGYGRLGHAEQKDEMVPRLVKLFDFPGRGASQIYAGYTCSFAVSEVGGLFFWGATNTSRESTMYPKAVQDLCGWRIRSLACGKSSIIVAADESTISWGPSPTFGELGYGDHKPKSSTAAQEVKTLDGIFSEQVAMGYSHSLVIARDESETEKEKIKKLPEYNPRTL
# Glyceraldehyde-3-phosphate dehydrogenase, P04406, sequence (P04406 whole entry): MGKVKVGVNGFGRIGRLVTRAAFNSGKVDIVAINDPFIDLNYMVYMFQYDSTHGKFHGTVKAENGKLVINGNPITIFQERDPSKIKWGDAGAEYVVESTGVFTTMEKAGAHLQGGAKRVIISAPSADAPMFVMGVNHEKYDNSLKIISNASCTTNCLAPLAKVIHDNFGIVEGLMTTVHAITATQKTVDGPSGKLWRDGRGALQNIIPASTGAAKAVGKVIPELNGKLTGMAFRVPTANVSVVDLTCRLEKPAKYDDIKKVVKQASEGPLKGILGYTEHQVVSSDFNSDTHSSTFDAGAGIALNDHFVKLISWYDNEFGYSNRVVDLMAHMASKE
# Beta-actin-like protein 2, sequence (Q562R1 whole entry): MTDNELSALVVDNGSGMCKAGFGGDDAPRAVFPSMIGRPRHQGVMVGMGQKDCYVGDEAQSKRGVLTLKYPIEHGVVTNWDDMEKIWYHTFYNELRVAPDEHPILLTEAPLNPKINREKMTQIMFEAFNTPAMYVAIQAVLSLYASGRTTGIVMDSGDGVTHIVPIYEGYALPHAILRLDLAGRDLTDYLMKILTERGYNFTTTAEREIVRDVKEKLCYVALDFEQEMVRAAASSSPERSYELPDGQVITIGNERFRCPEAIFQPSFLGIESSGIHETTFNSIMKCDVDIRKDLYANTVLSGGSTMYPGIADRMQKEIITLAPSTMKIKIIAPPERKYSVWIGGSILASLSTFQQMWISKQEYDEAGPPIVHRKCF
# ATP-dependent RNA helicase A, Q08211, sequence (Q08211 whole entry): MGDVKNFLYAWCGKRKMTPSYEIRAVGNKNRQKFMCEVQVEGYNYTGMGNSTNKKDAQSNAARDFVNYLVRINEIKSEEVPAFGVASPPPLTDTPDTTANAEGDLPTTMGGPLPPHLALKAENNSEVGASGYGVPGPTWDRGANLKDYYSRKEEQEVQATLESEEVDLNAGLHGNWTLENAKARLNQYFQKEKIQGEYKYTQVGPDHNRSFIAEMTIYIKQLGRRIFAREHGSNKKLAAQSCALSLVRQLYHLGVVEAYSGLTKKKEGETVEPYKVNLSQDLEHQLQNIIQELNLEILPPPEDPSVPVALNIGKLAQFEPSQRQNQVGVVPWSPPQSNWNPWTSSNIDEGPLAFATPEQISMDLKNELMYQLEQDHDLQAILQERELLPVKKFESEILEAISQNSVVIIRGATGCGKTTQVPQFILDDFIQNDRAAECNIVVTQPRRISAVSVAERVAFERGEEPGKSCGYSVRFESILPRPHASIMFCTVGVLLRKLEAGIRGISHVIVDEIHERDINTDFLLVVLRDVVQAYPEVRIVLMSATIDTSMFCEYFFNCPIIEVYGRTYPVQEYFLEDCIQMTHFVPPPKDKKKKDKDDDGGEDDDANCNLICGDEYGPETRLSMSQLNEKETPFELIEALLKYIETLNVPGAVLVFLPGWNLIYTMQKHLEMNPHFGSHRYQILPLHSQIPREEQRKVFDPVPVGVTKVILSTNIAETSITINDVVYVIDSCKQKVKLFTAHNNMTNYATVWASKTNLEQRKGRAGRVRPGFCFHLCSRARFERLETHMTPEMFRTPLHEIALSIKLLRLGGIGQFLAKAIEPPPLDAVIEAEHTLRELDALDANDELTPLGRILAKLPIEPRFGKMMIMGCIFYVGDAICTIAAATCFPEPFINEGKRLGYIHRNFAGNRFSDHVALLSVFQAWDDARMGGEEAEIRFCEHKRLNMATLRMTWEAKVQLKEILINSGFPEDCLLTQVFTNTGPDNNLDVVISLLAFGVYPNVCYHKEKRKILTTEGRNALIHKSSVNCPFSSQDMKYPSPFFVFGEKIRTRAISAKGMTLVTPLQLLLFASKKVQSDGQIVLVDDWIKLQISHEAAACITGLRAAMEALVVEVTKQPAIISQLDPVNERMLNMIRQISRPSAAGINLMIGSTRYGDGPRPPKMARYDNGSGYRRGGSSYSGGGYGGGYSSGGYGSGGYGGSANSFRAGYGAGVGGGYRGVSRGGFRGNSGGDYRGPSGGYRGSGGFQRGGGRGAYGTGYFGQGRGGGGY
substance,measurement,setting,value
"High mobility group protein B1, P09429",listed as a hit,Histone H4,yes
same,listed as a hit,Histone H1.4,yes
same,listed as a hit,Protein RCC2,yes
"Destrin, P60981",listed as a hit,[1],yes
"Fructose-bisphosphate aldolase A, P04075",listed as a hit,[2],yes
same,listed as a hit,Histone H2B type 1-B,yes
"ATP-dependent RNA helicase A, Q08211",listed as a hit,Histone H2B type 1-L,yes
"Heterogeneous nuclear ribonucleoprotein D-like, O14979",listed as a hit,Histone H2B type 1-L,yes
"Histone H1.3, P16402",listed as a hit,[3],yes
"Macrophage migration inhibitory factor, P14174",listed as a hit,Nucleolin,yes
"Tubulin beta-4B chain, P68371",listed as a hit,Tubulin beta-2B chain,yes
same,listed as a hit,Tubulin beta-3 chain,yes
"Tubulin beta chain, P07437",listed as a hit,Tubulin beta-4B chain,yes
"Glyceraldehyde-3-phosphate dehydrogenase, P04406",listed as a hit,Tubulin beta-4B chain,yes
